Measured values: ChEMBL document CHEMBL3988442, “University of Dundee, Small-Polar-MMV Screening Library” (2021)
The campaign covered roughly 38,000 compounds. About 1,200 (3.2%) showed an effect of 50% or more. The median lay at about -58%. The sample holds strong results, similar compounds and a random draw of the others, so the mix is not that of the screen.

test system: Plasmodium falciparum; experiment: Calibr Malaria Delayed Death Assay SOP; type: functional, organism-based; design: scale not given: in the data most compounds retested in dose-response had high values; conditions: concentration 4.99e-06 (unit not given; other assays of the set use mol/L)

Row | SMILES | Percent Effect [%]
1 | O=C(CSc1ccccn1)N1CCC(OCc2cccnc2)CC1 | -154
2 | Cc1nc(C)c(C(=O)Nc2cnn(CC(=O)NC3CCCC3)c2)s1 | -124.2
3 | c1[nH]c(CC2CCCC2)nc1CN1CCCC2(CCOC2)C1 (stereo unspecified) | 81.53
4 | CCc1nn(C)c(Cl)c1CN1CCCC2(CC1)CN(C)C(=O)O2 (stereo unspecified) | -46.66
5 | N#Cc1cccc(OCCN2CCC(C(=O)N3CCOCC3)CC2)c1 | -57.78
6 | O=C1CCCN1Cc1nnc2n1CCCN(C(=O)c1ccco1)C2 | -1.82
7 | Cc1nc(N2CCCC2)nc2c1CCN(Cc1nccn1C)CC2.O=C(O)C(F)(F)F | -65.41
8 | Cc1nc(C)c2c(n1)CCN(Cc1ccco1)CC2 | -20.07
9 | CC(C)(C)n1cc(C2=CCN(CCc3ccccn3)CC2)cn1 | 43.76
10 | COCCNC(=O)c1nc(-c2ccc3cc[nH]c3c2)no1 | -158.8
11 | O=C(c1cnccn1)N1C[C@@H]2CC[C@H](C1)N(S(=O)(=O)c1cccnc1)C2 | -81.69
12 | COc1ccc(F)cc1CN1CCC(O)(CN2CCCCC2)C1 (stereo unspecified) | 69.8
13 | COc1cccc(CN2CCCC(Nc3cccc(F)c3)C2)c1O (stereo unspecified) | 66.55
14 | O=C(Nc1cnccn1)[C@H]1CC[C@@H]2[C@@H](CCN2Cc2ccccn2)O1.O=C(O)C(F)(F)F | -97.13
15 | O=C(CCc1nc2cc(Br)cnc2[nH]1)NCCCN1CCOCC1 | -51.18
16 | CC(C)Cc1cc(NC(=O)c2cc(Cl)c[nH]2)n(C)n1 | 10.73
17 | CCC(=O)NCC(=O)NCc1cc(Br)ccc1OC(F)F | 4.46
18 | COC(=O)CC(NC(=O)c1cc(OC)c2c(c1)OCCO2)c1cccs1 (stereo unspecified) | -83.17
19 | COC1CCN(CCNC(=O)NC(C)c2ccc(F)c(F)c2)CC1 (stereo unspecified) | 45.3
20 | CCCN1CCC(c2nc3ccc(-c4cccc(F)c4)cn3n2)CC1.O=C(O)C(F)(F)F | 31.95
21 | CN(C)C(=O)COCC1CN(C2CCC2)Cc2ncn(C)c21.O=C(O)C(F)(F)F.O=C(O)C(F)(F)F (stereo unspecified) | -81.18
22 | Cc1cc(NC(=O)CN2CCCC2c2noc(C(C)C)n2)no1 (stereo unspecified) | -88.6
23 | CCC(=O)NCC(=O)N(C)C(c1ccc(Cl)cc1)c1cccnc1 (stereo unspecified) | -30.63
24 | Cc1ccc(S(=O)(=O)N2CCC(S(=O)(=O)c3nncn3C)CC2)cc1C | -38.79

Row | SMILES | Percent Effect [%]
25 | COC(=O)C(O)C1CCN(CCc2ccncc2)CC1 (stereo unspecified) | -64.35
26 | CC(C)C(=O)N1CCc2c(CN(C)Cc3ccco3)cncc2C1.Cl.Cl | -39.92
27 | Cc1cccc(CN(C(=O)CCn2cncn2)C(C)C)c1 | -52.83
28 | COCCC(=O)N1CC2(CCN(Cc3ccncc3)CC2)C1 | -37.67
29 | CNC(=O)c1ccc2c(c1)C1(CCN(CC3CC3)CC1)C(=O)N2.O=C(O)C(F)(F)F | -45
30 | CN(C)c1ccnc(N2CCC(NCCOc3ccccc3)CC2)n1 | 59.77
31 | Cc1ncncc1C(=O)N1CCOC(c2nc(C(C)C)n[nH]2)C1 (stereo unspecified) | -146.2
32 | O=C(Nc1cccc(OCC(F)F)n1)c1ccncc1 | -44.55
33 | COc1ccc(OC)c(-n2nnnc2SCC2CCCN(C)C2)c1 (stereo unspecified) | 41.34
34 | COc1ccc(C(C)NC(=O)N2CCNC(=O)CC2)cc1F (stereo unspecified) | -89.17
35 | CCC(CC)CN1CCN(CC(=O)Nc2ccc3nsnc3c2)CC1 | 27.19
36 | CNS(=O)(=O)c1cccc(C(C)NCc2ccc(C)c(C)c2)c1 (stereo unspecified) | 61.29
37 | COc1ccc(CN2CCCC2c2cccc(F)c2)c(OC)c1OC (stereo unspecified) | 58.64
38 | COC[C@@]12CCO[C@@H]1CCN(C(=O)Cc1ccc(C)cc1)C2 | -64.19
39 | CSCCC(=O)NCc1cc2n(n1)CCCN(C1CCCCC1)C2 | -96.84
40 | CN1CCCCCC1C(=O)N1CCN(c2ccccc2C#N)CC1 (stereo unspecified) | 59.17
41 | Cc1cc(C(=O)N2CCNC(=O)C2)c(C)n1Cc1ccccn1 | -70.27
42 | Cc1nccn1Cc1nnc(C2CCCN(Cc3ccncc3)C2)n1C (stereo unspecified) | -18.97
43 | CCOCC1CN(S(=O)(=O)C2CC2)Cc2ncn(CC3CC3)c21 (stereo unspecified) | -12.84
44 | O=C(Cc1ccn[nH]1)N1CCc2cc(Br)sc2C1 | -31.09
45 | c1cnc2ccc(C[C@@H]3CC[C@H](CN4CCCOCC4)O3)cc2c1 | 56.67
46 | O=C1N(Cc2cccc(F)c2F)CCCC1(O)CNCc1ccccn1 (stereo unspecified) | 0.3162
47 | O=C(NCC1(O)CCSC1)c1cccc(-n2cccn2)c1 (stereo unspecified) | -128.5
48 | CO[C@H]1CNC[C@@H]1NC(=O)c1cc(C)nc2c(C)cc(C)cc12 | 73.93

Row | SMILES | Percent Effect [%]
49 | CN1CCN(S(=O)(=O)NCC2COc3ccccc3C2)CC1 (stereo unspecified) | -15.69
50 | CCc1c(C)sc2nc3n(CC(N)=O)nc(SC)n3c(=O)c12 | -38.8
51 | O=C(NCCN1CCOCC1)C1=NOC2(CCN(Cc3nccs3)C2)C1 (stereo unspecified) | -143.8
52 | Cn1c2c(c(=O)n1C)CN(C(=O)c1cccc(F)c1)CCC2 | -64.91
53 | CCN1Cc2nc(OC)c(CNC(=O)C3CCCN(C)C3)cc2C1=O (stereo unspecified) | -47.23
54 | Cn1ccnc1NC[C@@H]1CCC[C@@H]2CN(Cc3cccnc3)C[C@@H]21.O=C(O)C(F)(F)F | -26.47
55 | CN(Cc1noc(C2CC2)n1)C1CCN(CCc2cccs2)C1 (stereo unspecified) | -58.32
56 | OC1CCN(Cc2ccc(CNc3ccc(Cl)cn3)cc2)CC1 | -61.51
57 | CN1CCCc2c1nc1c(c2N)CCCC1.O=C(O)C(=O)O | 75.22
58 | O=C(C1CCCC1)N1CCC(c2n[nH]c3nccnc23)CC1 | -90.69
59 | CCN(CC)CC1CN(CCc2ccccc2)Cc2nccn2C1.O=C(O)C(F)(F)F.O=C(O)C(F)(F)F (stereo unspecified) | 57.03
60 | Cc1nnc([C@@]23CCO[C@@H]2CCN(Cc2cccc4ccccc24)C3)o1 | -36.67
61 | Cc1cc(NC(=O)N2CCCC2C(=O)NC2CC2)c2ncccc2c1 (stereo unspecified) | -118
62 | Cc1nc(CO[C@@H]2CC[C@H]3[C@H]2OCCN3Cc2cccnc2)cs1.O=C(O)C(F)(F)F.O=C(O)C(F)(F)F.O=C(O)C(F)(F)F | -25.46
63 | CCN(C)CC1CCN(c2ncc(Br)cn2)C1 (stereo unspecified) | -58.14
64 | Cc1nc2c(c(NC(C)c3nnn[nH]3)n1)Cc1ccccc1OC2 (stereo unspecified) | -22.04
65 | Cc1cc(C)cc(OCCN(C)C(=O)NC(C)c2nncn2C)c1 (stereo unspecified) | -106.2
66 | Cn1ccnc1CNC1CCCOc2c1ccc1ccccc21 (stereo unspecified) | 76.31
67 | CC(c1cc(F)ccc1F)N1CCN(Cc2nccn2C)CC1 (stereo unspecified) | -48.8
68 | COc1ccc(Cl)cc1CN(C)C(=O)CN1C(=O)OC[C@@H]1C(C)C | -43.68
69 | Cc1ncc(CNC(=O)CCc2ccccc2F)c(C2CCCN2C)n1 (stereo unspecified) | -31.11
70 | CN(c1ncccc1CNCc1ncc[nH]1)C1CCCCC1 | 37.42
71 | CC(c1ccc(-n2cncn2)cc1)N(C)Cc1ccccn1 (stereo unspecified) | -93.37
72 | COC(=O)c1ccc(CNC(C)(C)c2ccccc2OC)o1 | -1.138

Row | SMILES | Percent Effect [%]
73 | CCOc1ccc(C(C)Nc2ncnc3c2CCNC3)cc1OCC (stereo unspecified) | 46.78
74 | CO[C@@H]1CCN(Cc2c(C)noc2C)[C@@H]2CN(Cc3ccco3)C[C@@H]21.O=C(O)C(F)(F)F.O=C(O)C(F)(F)F | 39.75
75 | CC(O)CN1CCC(CNCc2cn(-c3ccccc3)nn2)CC1 (stereo unspecified) | -67.96
76 | COCCN1CCc2nc(SCc3ccc(F)cc3)[nH]c(=O)c2C1 | -62.28
77 | c1cc(-c2n[nH]cc2-c2ccnc(N3CCCC3)n2)ccn1 | 80.23
78 | Cc1cc(C)c(-n2cccn2)c(CN2CCOCC(CN(C)C)C2)c1 (stereo unspecified) | 34.59
79 | Cc1n[nH]c(SCCNC2CCN(c3nc4ccccc4s3)CC2)n1 | -208.3
80 | COc1ccc(NC(=O)c2cc3c([nH]c2=O)CCCC3=O)c(OC)c1 | -49.85
81 | Cc1cnc(C)c(N2CCCC(CO)(Cc3cccc(Cl)c3)C2)n1 (stereo unspecified) | -85.57
82 | COCCN(C)c1nc(-c2ccncc2)nc2c1CCN(C(C)=O)C2 | -64.34
83 | Cc1ccc(CC(=O)NCC(Cc2ccc(F)cc2)C(N)=O)cn1 (stereo unspecified) | -64.69
84 | Cc1ncsc1-c1nnc(C2CCN(Cc3ccc(Cl)cc3)CC2)o1 | -44.81
85 | CN1CCCN(c2nccc(-c3c[nH]c4ccc(Br)cc34)n2)CC1 | 40.41
86 | CCC(c1ccc(F)cc1F)N1CCN(CCO)CC1 (stereo unspecified) | 33.11
87 | Cc1cc2[nH]c(CN3CCCCC3c3cccc(F)c3)cc(=O)n2n1 (stereo unspecified) | -66.54
88 | CC(CNS(=O)(=O)CCCC#N)c1ccsc1 (stereo unspecified) | -35.87
89 | CC(C)c1cc(-c2cnn(C)c2C2CC2)c(C#N)c(N)n1 | -61.18
90 | COc1c[nH]c(C(=O)N2CCN(c3ccccc3)CC2)cc1=O | -92.19
91 | COc1ccccc1CN(C)C(=O)CN1CC(n2nc(C)cc2C)C1 | 77.58
92 | CCN1C(=O)CCCC12CCCN(C(=O)c1ccncc1F)C2.O=C(O)C(F)(F)F (stereo unspecified) | -52.32
93 | Cc1ccc(N2CCC(N3C[C@@H](CN(C)C)[C@@H](CO)C3)CC2)cc1 | 0.06165
94 | COc1ccccc1CC(=O)N1CC[C@H](O)[C@]2(CCCO2)C1 | -156.8
95 | C[C@]1(O)CCN(Cc2c[nH]cn2)C[C@@H]1Oc1cccc(F)c1 | -164.2
96 | COc1cnc(N2CCN(C)CC2)nc1-c1ccnn1C | -14.56
